Source: PubChem BioAssay (The Scripps Research Institute Molecular Screening Center)
MITF primary: MITF inhibitors, primary screen, biochemical, AlphaScreen, human; Microphthalmia-associated transcription factor (Homo sapiens), O75030; AlphaScreen MITF homodimerization, bead proximity signal; inhibition, % at 2.6 µM; 650,000 compounds, 0.91% hits; in the data active means inhibition above about 50%
Target sequence (O75030 whole entry, looked up): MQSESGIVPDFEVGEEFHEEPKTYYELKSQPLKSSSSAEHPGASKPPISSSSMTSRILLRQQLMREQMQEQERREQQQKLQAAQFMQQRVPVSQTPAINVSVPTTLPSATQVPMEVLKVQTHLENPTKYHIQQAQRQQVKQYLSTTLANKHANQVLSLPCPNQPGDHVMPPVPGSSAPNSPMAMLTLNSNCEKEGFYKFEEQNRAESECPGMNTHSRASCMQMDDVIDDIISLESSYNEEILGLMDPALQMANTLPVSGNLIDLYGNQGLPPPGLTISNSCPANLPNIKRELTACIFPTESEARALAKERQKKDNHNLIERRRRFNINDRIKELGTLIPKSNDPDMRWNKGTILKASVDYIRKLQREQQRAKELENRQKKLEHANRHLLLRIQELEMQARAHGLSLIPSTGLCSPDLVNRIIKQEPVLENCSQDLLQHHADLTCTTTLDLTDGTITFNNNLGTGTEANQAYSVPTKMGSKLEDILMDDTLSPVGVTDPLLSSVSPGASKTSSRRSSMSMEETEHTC
GPR151 ag: activators of human GPR151, primary screen, cell-based, PathHunter beta-arrestin, luminescence; AID 1508602, 2020; PathHunter beta-arrestin GPR151 cells; activation, % at 11.2 µM; 650,000 compounds, 1% hits; in the data active means activation above about 4.9%
FBW7 act: FBW7 E3 ligase activators, primary screen, biochemical, AlphaScreen, human; 650,000 compounds, 0.13% hits; AlphaScreen FBW7–phospho-cyclin E peptide binding, activator screen; AID 1259310, 2017; normalized activity (activation), % at 26.1 µM; in the data active means normalized activity above about 1.9%;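 further: purified mutant Fbw7 with reduced substrate affinity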
TEAD-YAP block: TEAD-YAP interaction inhibition, primary screen, TEAD-YAP interaction inhibitor project, luminescence, HEK-TIYL cells. TEAD-Gal4/YAP UAS-luciferase luminescence. inhibition, % at 9.12 µM. 640,000 compounds, 1.4% hits. AID 1259422, 2018; in the data active means inhibition above about 32%
Of the large screens only hits and unclear results are named; the others gave an inactive call. This is a sample that favours compounds with a hit; in the whole collection about 3.5% have one here.

COc1ccc(C(=O)N2CCN(Cc3cc(OC)c(O)c(OC)c3)CC2)cc1OC	none
COc1ccc(S(=O)(=O)Nc2cc(F)ccc2C)cc1	TEAD-YAP block 52
C(=Nc1ccc2c(c1)OCCO2)c1ccc(OC2CSC2)cc1	TEAD-YAP block 44.9
COc1ccccc1NC(=O)c1ccc(SCC(=O)NCc2ccccc2)c([N+](=O)[O-])c1	none
COc1ccc(-c2ccc3c(N)c(C(=O)NCc4ccco4)sc3n2)cc1	TEAD-YAP block 33
O=C1CCCN1CCCNc1nc(Nc2ccncc2)nc2c1ncn2-c1ccsc1	TEAD-YAP block 60
Cc1ccc(Oc2ccc(NC(=O)C(C)Oc3ccccc3)cc2)nn1 (stereo not given)	none
COc1ccc(N2C(=O)CC(N3CCC(C(N)=O)CC3)C2=O)cc1F (stereo not given)	none
CCOC(=O)c1cnc2c(C(F)(F)F)cccc2c1N1CCN(C)CC1	none
Nc1ccc2nc(-c3ccccc3)sc2c1	FBW7 act 2.7, TEAD-YAP block 85
O=C(Nc1ccc2c(c1)OCO2)N1CCC(Cn2cnc3ccccc32)CC1	none
COc1ccc(NC(=O)c2cc(S(=O)(=O)N3CCN(c4ccccn4)CC3)ccc2F)cc1	FBW7 act 1.9
CC(C)n1c(NCCCN2CCCC2=O)nc2c(Nc3ccccc3)ncnc21	TEAD-YAP block 35.4
FC(F)(F)c1ccc(-c2cnnc(N3CCCCCC3)n2)cc1	none
COc1cc(CC(=O)OCC(=O)c2ccc3c(c2)OCCO3)cc(OC)c1OC	TEAD-YAP block 52.2
COc1c(O)c(O)c2cc(OC)c3c(OC)cc(=O)c4c5c(=O)c(OC)c(C(C)=O)c6c5c(c1CC=6C)c2c34	none
Cc1ccc(C(c2ccc(C)o2)c2cc3c(cc2[N+](=O)[O-])OCO3)o1	none
COc1ccc(-c2cc(C(=O)N/N=C/c3c(C)[nH]c4ccccc34)[nH]n2)cc1OC	TEAD-YAP block 44.9
O=C(O)CCCCCN1C(=O)C(=O)/C(=C(\O)c2ccc([N+](=O)[O-])cc2)C1c1ccc(Cl)cc1 (stereo not given)	none
c1cc(Nc2nc(NCCN3CCOCC3)c3ncn(-c4ccsc4)c3n2)ncn1	TEAD-YAP block 37.0
CC1Oc2nc3ccccc3cc2CN(Cc2ccc(F)cc2)C1=O (stereo not given)	TEAD-YAP block 32
CN(C(=O)c1cc(-c2cccc(O)c2)on1)c1ccccc1	TEAD-YAP block 48
CC1CN(c2[nH]c(=O)n(C)c(=O)c2Cc2ccc(C(C)(C)C)cc2)CC(C)O1 (stereo not given)	none
CC1=C(C(=O)OC2CCCCCC2)C(c2ccccc2[N+](=O)[O-])CC(=O)N1 (stereo not given)	none
Nc1nc2ccc(C(=O)c3ccccc3)cc2[nH]1	none
CN(C)C1=C/C(=N/S(=O)(=O)c2ccccc2)c2ccccc2C1=O	MITF primary 58.5, TEAD-YAP block 90.3
Cc1cccc(NC(=O)c2cccc(OCc3ccccc3)c2)n1	none
COc1ccc(C(C[N+](=O)[O-])Sc2cccc3cccnc23)cc1 (stereo not given)	TEAD-YAP block 57
O=S(=O)(c1ccc(NC(=S)N/N=C/c2ccccc2O)cc1)N1CCOCC1	MITF primary 68, TEAD-YAP block 61
CCN(CC)C(=O)c1sc(N2C(=O)Nc3ccccc3N2O)c(C(=O)OC)c1C	none
COc1cccc(C2=NC(c3ccc(Br)cc3)NC(c3cc(Br)ccc3O)C2)c1 (stereo not given)	none
CCCCNC(=O)c1cc(-c2cccc(O)c2)on1	TEAD-YAP block 36
O=C(Nn1c(SCC(=O)N2CCN(c3ccccc3)CC2)nc2ccccc2c1=O)c1ccc(F)cc1	none
Cc1nc2c(ccc3nc(NC(=O)c4ccco4)sc32)s1	TEAD-YAP block 50
CCCCCCn1nc(C(=O)Nc2cc(C(N)=O)cc(C(N)=O)c2)c2ccccc2c1=O	FBW7 act 2.1
NCc1nn(CCc2ccccn2)c(=O)c2ccccc12	TEAD-YAP block 59
Cc1nc2ccccn2c1C(=O)NC1CCCc2ccccc21 (stereo not given)	TEAD-YAP block 39.6
NC(Cc1ccc2nsnc2c1)C(=O)O (stereo not given)	none
O=C(CSc1nc2ccccc2[nH]1)Nc1ccc(Br)cn1	TEAD-YAP block 76
O=C1CCCN1CCCNc1nc(Nc2ccccc2)nc2c1ncn2-c1ccccc1	TEAD-YAP block 39
O=C(c1cc(-c2ccc3c(c2)OCO3)on1)N1CCCC1	TEAD-YAP block 41.1
CCOc1cc(N2CCOCC2)c(OCC)cc1NC(=O)c1cc(Cl)c(Cl)cc1C(=O)O	MITF primary 70
CC1(C)CC(=O)c2cc3c(N)c(C(=O)NC4CCCCC4)sc3nc2C1	FBW7 act 2.4
c1cc(Nc2nc(Nc3ccc4c(c3)OCO4)c3[nH]cnc3n2)ncn1	FBW7 act 26.9
